The values that follow come from PubChem BioAssay.

Molecules are shown by their SMILES. Records with an inconclusive call do not appear. The source made the active and inactive calls.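 Rule for the calls, unless noted: active = inhibition above 50%, about 3 SD of the validation set; inactive = the rest.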

The nature of assay [1]: yeast TOR pathway RPL19A-GFP modulators, primary screen, cell-based, S. cerevisiae, multiplex flow cytometry (AID 1862; in the data active = percent of DMSO control GFP below about 86%;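 note: lower values mimic rapamycin by blocking the RPL19A rise seen in DMSO cells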). Particulars: S. cerevisiae RPL19A-GFP strain, flow cytometry fluorescence, 3 h; at 10 µM; stronger effect = lower value. (In general: In flow cytometry, cells or beads pass a laser one at a time.)
A short description of assay [2]: modulators of MEP2-GFP levels in yeast, primary screen, S. cerevisiae, multiplex flow cytometry (AID 1867;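 active = GFP response, as percent of the DMSO control, above the screen-wide mean plus 3 SD, about 139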;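 note: median GFP channel fluorescence of barcode-gated MEP2-GFP cells measured by flow cytometry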). Particulars: S. cerevisiae MEP2-GFP strain, 3 h, at 10 µM, stronger effect = higher value, 100% means same as DMSO wells.
Assay [3] can be described thus: modulators of CIT2-GFP expression in yeast, primary screen, S. cerevisiae, GFP fusion, multiplex flow cytometry (AID 1870;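 active = percent response above a set limit, the screen-wide mean plus 3 SD, cut at about 130% in these data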;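 note: barcoded CIT2-GFP strain pooled with four other GFP strains with rapamycin as positive control; median GFP fluorescence per well over plate mean of DMSO wells so 100% = DMSO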). The settings on record: 3 h, at 10 µM, stronger effect = higher value.
Assay [4] in a line: modulators of LAP4-GFP expression in yeast, primary screen, S. cerevisiae, multiplex flow cytometry (AID 1873;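 active = GFP signal, as percent of the solvent control, above the screen mean plus 3 SD, about 149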). The settings on record: 3 h, at 10 µM, stronger effect = higher value.
Assay [5] in a line: modulators of AGP1-GFP expression in yeast TOR pathway, primary screen, cell-based, multiplex flow cytometry, S. cerevisiae (AID 1887;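 active = GFP signal above the screen-wide mean plus 3 SD, that is over about 124.5% of the solvent control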;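 note: AGP1-GFP fusion strain of S. cerevisiae within a five-strain barcoded multiplex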). The settings on record: 3 h, at 10 µM, stronger effect = higher value.
Assay [6] can be described thus: inhibitors of CD8+ T cell-vesicle binding, pilot screen, LFA-1/ICAM-1 modulator project, MLPCN validation set, flow cytometry (AID 2523;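 active = response below a set limit, under 55% cells CD8-positive and vesicle-bound, and CD8 cells' 90th-percentile brightness under 279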;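 for vesicle binding response: mean PE anti-B7-1 fluorescence of CD8+ cells relative to row control; 100% = QL9-loaded vesicles with DMSO vehicle in the same plate row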). The settings on record: 2C mouse CD8+ T cells, at 7 µM, stronger effect = lower value; double positive events: measured here: CD8+/vesicle+ event percentage.
Assay [7] addresses Integrin beta-1 (Homo sapiens) + Integrin alpha-4 (Homo sapiens) (UniProt P13612+P05556). Description: inhibition of HUTS-21 binding to VLA-4, pilot screen, VLA-4 allosteric modulator project, U937 cells, HUTS-21 mAb, flow cytometry, validation set (AID 2674).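 Note: antibody binding induced by the VLA-4 ligand LDV present at three times its Kd; 0% = LDV ligand with antibody and no compound and 100% = antibody without LDV.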 The settings on record: HUTS-21 LIBS mAb binding, at 6.7 µM, stronger effect = higher value, binding induced by LDV ligand.
The target in assay [8] is Beta-adrenergic receptor kinase 1 (Homo sapiens) (UniProt P25098). As to the kind of experiment: GRK2 binders displacing RNA aptamer, biochemical, validation, human GRK2, bead flow cytometry (AID 488806;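 active = aptamer binding inhibition above 30%, about 3 SD of noise from non-fluorescent compounds; inactive = inhibition at or below 30%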). Particulars: bead-bound GRK2, FAM-aptamer displacement, at 10 µM, stronger effect = higher value.
For assay [9], the target named is Beta-2 adrenergic receptor (Homo sapiens) (UniProt P07550). Description: beta2AR agonists driving receptor internalization, pilot screen, cell-based, FAP fluorogen, flow cytometry, validation set (AID 504459;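 active = percent response above 42, roughly 3 SD of non-fluorescent test compounds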;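 note: agonist-driven loss of surface beta2AR via internalization measured by FAP dye flow cytometry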). The settings on record: Am2.2-beta2AR cells, FAP surface receptor flow cytometry; at 10 µM; stronger effect = higher value.
Assay [10] deals with AP-2 complex subunit beta (Homo sapiens) (UniProt P63010). As to the kind of experiment: inhibitors of arrestin peptide binding to AP2, pilot screen, biochemical, validation set, GST-AP2 beads, flow cytometry (AID 504541;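 active = inhibition above 54%, about 3 SD of non-fluorescent compounds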;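 note: AP2 carries R879A mutation and is captured from E. coli lysate; bead-bound FITC arrestin peptide fluorescence measuring arrestin peptide binding to AP2; 0% = DMSO wells and 100% = excess unlabeled arrestin peptide control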). The settings on record: FITC arrestin peptide, at 10 µM, stronger effect = higher value, AP2 beta2 appendage fragment, R879A mutant.
Assay [11] in a line: yeast V-ATPase proton transport modulators, S. cerevisiae, pHLuorin, HTS validation (AID 504600; in the data active = response above about 15%;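 note: plate controls were DMSO for no effect and reference compound for full effect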). Particulars: S. cerevisiae pHLuorin cytosolic pH, at 10 µM, stronger effect = higher value.
Assay [12] has as its system anti-desmoglein-3 scFv antibody binding to human DSG3. Description: inhibitors of anti-DSG3 scFv binding to DSG3, pilot screen, biochemical, validation compound set, bead-based, flow cytometry (AID 588368;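 active = binding below the plate cutoff, the plate median minus 3 SD, with a reading above zero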;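 note: signal is the median channel fluorescence of bead-bound GFP antibody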). Particulars: Protein G beads, DSG3-Fc, scFv-GFP binding, at 10 µM, stronger effect = lower value.
Assay [13] is described as follows: inhibitors of fungal efflux pumps CDR1, CDR2, MDR1, pilot screen, validation compound set, multiplex, phenotypic (AID 588506;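 active = efflux inhibition above 0.42, the validation set average plus 4 SD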;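 note: Nile Red retained in cells so higher fluorescence means more efflux inhibition; 0 = negative control wells and 1 = enniatin B 25 µM full block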). The settings on record: S. cerevisiae pump-expressing triplex, Nile Red efflux flow cytometry; at 10 µM; stronger effect = higher value; the pumps come from Candida albicans.
The target of assay [14] is ATP-binding cassette sub-family B member 6 (Homo sapiens) (UniProt Q9NP58). As to the kind of experiment: ABCB6 transporter inhibitors, pilot screen, K562-ABCB6 cells, flow cytometry, validation set (AID 588550;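 active = inhibition above the screen-wide mean plus 3 SD, about 51%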;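 note: 0% = DMSO wells and 100% = benzethonium chloride 70 µM positive control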). The settings on record: K562-ABCB6 porphyrin accumulation, 1 h, at 10 µM, stronger effect = higher value.
Assay [15] is described as follows: promoters of myeloid differentiation in arrested cells, primary screen, cell-based, GFP/MAC1 double positive, flow cytometry, validation set (AID 588685;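 active = differentiation response of at least 50%, scaled between solvent and reference control, from cells with both markers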;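 note: compound exposure lasts four days before antibody staining and flow analysis; 0% = DMSO wells and 100% = 5 µM fulvestrant positive control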). Particulars: ER-HoxA9 marrow cells, stronger effect = higher value, normalized: vehicle 0, fulvestrant 100.
The nature of assay [16]: superoxide lowering in aged yeast cells, pilot screen, validation compound set (AID 2706;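 active = superoxide response below 65% of plate, a cut near 3 SD across the whole screen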;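 note: yeast exposed to compound for one week at 30 degrees C before staining; 100% = mean of all compound wells on the same plate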). Particulars: S. cerevisiae aging, superoxide DHE fluorescence; at 10 µM, stronger effect = lower value.

Sequence of Integrin beta-1 (Homo sapiens) + Integrin alpha-4 (Homo sapiens) (P05556 whole entry, looked up): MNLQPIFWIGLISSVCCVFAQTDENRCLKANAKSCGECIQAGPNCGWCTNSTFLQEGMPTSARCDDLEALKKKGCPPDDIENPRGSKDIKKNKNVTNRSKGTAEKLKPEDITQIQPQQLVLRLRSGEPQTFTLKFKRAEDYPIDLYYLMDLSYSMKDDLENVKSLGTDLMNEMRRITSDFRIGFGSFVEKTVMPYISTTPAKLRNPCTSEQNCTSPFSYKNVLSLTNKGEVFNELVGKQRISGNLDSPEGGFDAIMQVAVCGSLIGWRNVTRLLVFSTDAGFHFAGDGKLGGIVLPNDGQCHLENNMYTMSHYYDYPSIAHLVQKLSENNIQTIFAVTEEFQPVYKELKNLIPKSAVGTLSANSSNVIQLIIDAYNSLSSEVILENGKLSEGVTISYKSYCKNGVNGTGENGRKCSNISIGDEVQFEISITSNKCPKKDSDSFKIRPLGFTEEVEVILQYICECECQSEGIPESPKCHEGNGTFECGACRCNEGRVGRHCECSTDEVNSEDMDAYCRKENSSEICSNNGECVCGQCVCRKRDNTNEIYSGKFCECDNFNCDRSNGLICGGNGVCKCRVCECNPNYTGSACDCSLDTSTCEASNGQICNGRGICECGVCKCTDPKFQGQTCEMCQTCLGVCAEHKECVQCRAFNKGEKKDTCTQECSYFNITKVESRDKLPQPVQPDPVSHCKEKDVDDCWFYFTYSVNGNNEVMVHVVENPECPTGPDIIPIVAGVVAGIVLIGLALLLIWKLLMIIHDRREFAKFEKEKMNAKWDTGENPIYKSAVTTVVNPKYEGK
Sequence of Integrin beta-1 (Homo sapiens) + Integrin alpha-4 (Homo sapiens) (P13612 whole entry, looked up): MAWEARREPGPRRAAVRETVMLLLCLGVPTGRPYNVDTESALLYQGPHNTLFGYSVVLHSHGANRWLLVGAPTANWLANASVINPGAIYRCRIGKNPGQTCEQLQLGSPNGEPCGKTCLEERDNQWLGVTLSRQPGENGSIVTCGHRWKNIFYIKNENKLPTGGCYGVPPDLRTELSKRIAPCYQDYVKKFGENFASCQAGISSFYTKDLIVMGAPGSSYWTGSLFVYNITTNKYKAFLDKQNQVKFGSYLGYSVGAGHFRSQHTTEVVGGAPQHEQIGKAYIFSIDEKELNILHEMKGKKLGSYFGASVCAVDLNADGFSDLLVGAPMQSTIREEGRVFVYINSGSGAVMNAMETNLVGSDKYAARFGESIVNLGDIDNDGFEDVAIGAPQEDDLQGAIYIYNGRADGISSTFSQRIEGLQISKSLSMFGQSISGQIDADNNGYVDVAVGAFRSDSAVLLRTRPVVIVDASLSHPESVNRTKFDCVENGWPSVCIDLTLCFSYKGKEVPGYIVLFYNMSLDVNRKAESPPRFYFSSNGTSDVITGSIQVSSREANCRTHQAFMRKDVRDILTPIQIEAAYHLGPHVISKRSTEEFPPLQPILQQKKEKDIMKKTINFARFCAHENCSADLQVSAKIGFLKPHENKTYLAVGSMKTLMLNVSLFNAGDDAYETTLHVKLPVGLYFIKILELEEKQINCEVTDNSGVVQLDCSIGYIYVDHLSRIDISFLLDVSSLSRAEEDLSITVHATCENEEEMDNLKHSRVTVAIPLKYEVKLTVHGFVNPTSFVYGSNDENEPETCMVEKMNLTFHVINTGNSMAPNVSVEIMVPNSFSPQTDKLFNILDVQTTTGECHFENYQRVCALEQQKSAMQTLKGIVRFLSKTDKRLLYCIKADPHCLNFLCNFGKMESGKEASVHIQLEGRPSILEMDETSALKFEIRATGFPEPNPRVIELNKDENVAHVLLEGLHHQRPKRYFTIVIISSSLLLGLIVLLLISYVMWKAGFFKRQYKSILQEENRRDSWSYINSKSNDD
Sequence of AP-2 complex subunit beta (Homo sapiens) (P63010 whole entry, looked up, the tested form may be a part, one chain of several): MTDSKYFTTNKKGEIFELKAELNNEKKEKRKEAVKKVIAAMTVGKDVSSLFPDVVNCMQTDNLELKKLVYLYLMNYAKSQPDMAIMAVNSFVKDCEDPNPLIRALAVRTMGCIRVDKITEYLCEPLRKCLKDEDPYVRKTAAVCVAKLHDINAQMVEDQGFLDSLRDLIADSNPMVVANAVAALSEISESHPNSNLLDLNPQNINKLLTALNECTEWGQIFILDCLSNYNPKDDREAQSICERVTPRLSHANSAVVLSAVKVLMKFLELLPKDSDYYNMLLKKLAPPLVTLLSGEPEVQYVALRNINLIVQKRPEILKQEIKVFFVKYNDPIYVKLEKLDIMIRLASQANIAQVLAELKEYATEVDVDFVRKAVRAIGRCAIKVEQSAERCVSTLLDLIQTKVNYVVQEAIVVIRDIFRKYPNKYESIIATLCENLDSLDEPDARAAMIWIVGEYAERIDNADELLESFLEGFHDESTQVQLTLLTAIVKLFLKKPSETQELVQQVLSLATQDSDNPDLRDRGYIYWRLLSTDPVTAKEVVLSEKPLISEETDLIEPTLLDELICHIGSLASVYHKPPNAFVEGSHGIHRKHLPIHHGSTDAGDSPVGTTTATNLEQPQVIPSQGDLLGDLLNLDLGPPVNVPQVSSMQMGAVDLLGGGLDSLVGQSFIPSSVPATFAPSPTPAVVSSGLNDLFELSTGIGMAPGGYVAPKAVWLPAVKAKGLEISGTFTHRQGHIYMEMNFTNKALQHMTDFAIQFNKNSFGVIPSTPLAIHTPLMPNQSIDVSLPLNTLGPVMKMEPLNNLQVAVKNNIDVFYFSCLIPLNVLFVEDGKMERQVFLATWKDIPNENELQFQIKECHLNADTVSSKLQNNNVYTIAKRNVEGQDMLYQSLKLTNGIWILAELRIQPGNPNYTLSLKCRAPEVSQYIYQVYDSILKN
Sequence of ATP-binding cassette sub-family B member 6 (Homo sapiens) (Q9NP58 whole entry, looked up): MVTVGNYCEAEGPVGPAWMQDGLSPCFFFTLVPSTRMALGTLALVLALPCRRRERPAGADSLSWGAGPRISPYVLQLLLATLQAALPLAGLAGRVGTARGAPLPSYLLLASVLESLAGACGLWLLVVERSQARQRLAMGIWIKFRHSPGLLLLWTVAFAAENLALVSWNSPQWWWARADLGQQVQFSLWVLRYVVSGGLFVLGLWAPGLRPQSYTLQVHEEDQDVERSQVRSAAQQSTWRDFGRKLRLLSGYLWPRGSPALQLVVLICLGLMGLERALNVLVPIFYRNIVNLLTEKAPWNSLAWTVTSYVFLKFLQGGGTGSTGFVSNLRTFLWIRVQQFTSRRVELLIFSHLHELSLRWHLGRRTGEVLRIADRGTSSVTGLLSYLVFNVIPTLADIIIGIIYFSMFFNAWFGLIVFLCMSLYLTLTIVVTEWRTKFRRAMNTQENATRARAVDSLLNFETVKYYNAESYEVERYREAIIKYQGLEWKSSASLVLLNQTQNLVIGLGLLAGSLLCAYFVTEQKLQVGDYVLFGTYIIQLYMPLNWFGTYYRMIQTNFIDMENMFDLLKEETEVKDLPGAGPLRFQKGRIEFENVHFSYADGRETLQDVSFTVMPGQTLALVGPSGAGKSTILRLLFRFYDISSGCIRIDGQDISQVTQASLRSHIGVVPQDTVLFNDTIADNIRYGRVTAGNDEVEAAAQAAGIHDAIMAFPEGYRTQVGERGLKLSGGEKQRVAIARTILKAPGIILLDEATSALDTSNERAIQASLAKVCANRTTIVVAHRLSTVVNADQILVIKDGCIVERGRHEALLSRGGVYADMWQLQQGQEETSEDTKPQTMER
Sequence of Beta-adrenergic receptor kinase 1 (Homo sapiens) (P25098 whole entry, looked up): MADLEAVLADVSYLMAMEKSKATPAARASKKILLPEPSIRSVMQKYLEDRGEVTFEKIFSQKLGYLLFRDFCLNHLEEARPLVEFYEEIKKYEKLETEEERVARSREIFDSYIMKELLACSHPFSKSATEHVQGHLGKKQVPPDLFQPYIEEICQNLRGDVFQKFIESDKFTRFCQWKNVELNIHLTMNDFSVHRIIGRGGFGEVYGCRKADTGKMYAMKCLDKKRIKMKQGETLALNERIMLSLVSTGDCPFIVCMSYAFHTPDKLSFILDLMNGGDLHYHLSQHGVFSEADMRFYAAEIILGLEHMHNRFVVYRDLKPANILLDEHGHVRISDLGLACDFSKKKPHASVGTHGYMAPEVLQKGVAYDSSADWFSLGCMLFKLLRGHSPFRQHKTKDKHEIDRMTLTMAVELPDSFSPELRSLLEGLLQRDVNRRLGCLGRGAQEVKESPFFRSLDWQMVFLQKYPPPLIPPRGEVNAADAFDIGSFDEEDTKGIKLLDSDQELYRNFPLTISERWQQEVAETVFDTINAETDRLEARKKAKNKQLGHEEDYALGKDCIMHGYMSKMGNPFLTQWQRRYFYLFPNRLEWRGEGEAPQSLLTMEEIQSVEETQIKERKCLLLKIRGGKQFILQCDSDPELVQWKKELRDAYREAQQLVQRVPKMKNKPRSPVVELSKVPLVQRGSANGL
Sequence of Beta-2 adrenergic receptor (Homo sapiens) (P07550 whole entry, looked up): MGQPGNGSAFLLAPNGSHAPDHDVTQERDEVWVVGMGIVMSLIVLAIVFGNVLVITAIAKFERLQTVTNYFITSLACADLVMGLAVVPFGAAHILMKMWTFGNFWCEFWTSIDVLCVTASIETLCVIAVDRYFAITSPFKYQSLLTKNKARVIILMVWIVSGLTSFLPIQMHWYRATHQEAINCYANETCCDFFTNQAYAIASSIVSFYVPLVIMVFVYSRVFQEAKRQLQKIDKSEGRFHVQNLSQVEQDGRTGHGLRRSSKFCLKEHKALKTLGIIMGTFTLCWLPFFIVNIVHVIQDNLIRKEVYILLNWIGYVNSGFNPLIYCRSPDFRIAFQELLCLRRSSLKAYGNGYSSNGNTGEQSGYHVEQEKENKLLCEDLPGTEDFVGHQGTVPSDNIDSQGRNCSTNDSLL

Consider `CCOC(=O)c1cccc(C(=O)OCC)n1`, for which the percent of DMSO control GFP in [1] is 102% (inactive). Further, the GFP response vs DMSO in assay [2] is 98.3% (inactive); in assay [4] it was 84.1% (inactive). For the same compound, the percent response of DMSO control in [3] was 100% (inactive). Moreover, the GFP response, % of DMSO in assay [5] is 95.7% (inactive). This compound displayed a double positive events in [6] of 62.1%. Further, the vesicle binding response in [6] is 28.3% (inactive). Moreover, the results for the inhibition in assay [7], in assay [10] and in [14] were -2.53% (inactive), 5.21% (inactive) and 5% (inactive), respectively. Moreover, in [8], the aptamer binding inhibition was 0% (inactive). Besides, the response was -0.16% (inactive) in assay [9] and -1.45% (inactive) in assay [11]. Further, in assay [12], the binding (% of control) was 103% (inactive). Besides, the efflux inhibition (fraction of control) in [13] is 0.68 (active). Also, the differentiation response in assay [15] was 29.6% (inactive).

As for `Oc1c(Cl)cc(Cl)c(Cl)c1Cc1c(O)c(Cl)cc(Cl)c1Cl`, the percent of DMSO control GFP in assay [1] is 107% (inactive). The GFP response vs DMSO in [2] was 113% (inactive); in [4] it was 96.8% (inactive). Further, the percent response of DMSO control in [3] is 108% (inactive). Also, the GFP response, % of DMSO in assay [5] is 93.1% (inactive). The compound also yielded a double positive events in [6] of 51.2%. In addition, in assay [6], the vesicle binding response is 24.1% (active). Besides, the values for the inhibition in assay [7] and in assay [14] were 7.43% (inactive) and 8% (inactive), respectively. The superoxide response (% of plate) in [16] was 79.3% (inactive). The aptamer binding inhibition in assay [8] is -1% (inactive). Further, the response in assay [11] was 0.14% (inactive). Besides, the binding (% of control) in assay [12] was 105% (inactive). Besides, the efflux inhibition (fraction of control) in assay [13] is 0.19 (inactive). Moreover, the differentiation response in [15] was 0.82% (inactive).

In the case of `Cc1nc2sccn2c(=O)c1CCN1CCC(=C(c2ccc(F)cc2)c2ccc(F)cc2)CC1`, the percent of DMSO control GFP in [1] is 101% (inactive). Moreover, the GFP response vs DMSO is 98.6% (inactive) in [2] and 121% (inactive) in assay [4]. Further, the percent response of DMSO control in assay [3] was 105% (inactive). Further, in assay [5], the GFP response, % of DMSO is 121% (inactive). In assay [6], this compound gave a double positive events of 61.2%. Further, the vesicle binding response in assay [6] is 217% (inactive). Moreover, the inhibition in [7] is 2.29% (inactive); in assay [10] it was -0.42% (inactive); in assay [14], 2% (inactive). Also, the superoxide response (% of plate) in [16] is 86.3% (inactive). In addition, in assay [8], the aptamer binding inhibition was -2% (inactive). Further, in assay [11], the response is -6.88% (inactive). Moreover, in [12], the binding (% of control) was 109% (inactive). Further, in assay [13], the efflux inhibition (fraction of control) is 0.08 (inactive). Also, the differentiation response in assay [15] is -4% (inactive).

Regarding `CCc1cc2c(=O)c(-c3ccc(F)cc3)c(C)oc2cc1OCC(=O)O`, the percent of DMSO control GFP in [1] was 107% (inactive). The GFP response vs DMSO was 98.3% (inactive) in assay [2] and 88.1% (inactive) in assay [4]. The percent response of DMSO control in [3] was 104% (inactive). The GFP response, % of DMSO in [5] is 100% (inactive). In [6], the double positive events was 70.6%. For the same compound, the vesicle binding response in [6] is 168% (inactive). Besides, the figures for the inhibition in assay [7], in assay [10] and in assay [14] were 6.81% (inactive), -6.22% (inactive) and -6% (inactive), respectively. For the same compound, the aptamer binding inhibition in assay [8] is -3% (inactive). In addition, the response in assay [9] was -3.44% (inactive); in [11], 0.76% (inactive). For the same compound, in assay [12], the binding (% of control) is 104% (inactive). In [13], the efflux inhibition (fraction of control) was 0.43 (active). In addition, the differentiation response in assay [15] was 30.5% (inactive).

With `CCOc1ccccc1OCCOc1ccc(F)cc1`, the percent of DMSO control GFP in assay [1] was 101% (inactive). For the same compound, the GFP response vs DMSO in [2] was 98.3% (inactive); in assay [4] it was 88.1% (inactive). For the same compound, the percent response of DMSO control in assay [3] is 100% (inactive). Moreover, the GFP response, % of DMSO in assay [5] was 91.1% (inactive). In assay [6], this compound displayed a double positive events of 63.4%. The vesicle binding response in assay [6] is 193% (inactive). For the same compound, the inhibition was -30.5% (inactive) in assay [7], 0.71% (inactive) in assay [10] and 1% (inactive) in assay [14]. Further, in assay [8], the aptamer binding inhibition was 0% (inactive). Besides, the response in [9] is 7.79% (inactive); in [11], -0.31% (inactive). Further, the binding (% of control) in [12] is 104% (inactive). The efflux inhibition (fraction of control) in [13] was 0.24 (inactive). Besides, the differentiation response in assay [15] was 12% (inactive).

A word on the inhibition: it is the change of the read-out against control, counted positive when it falls.
